Results published in PubChem BioAssay AID1159580 (chemical genetic matrix, 2015).
Values joined by “and” are separate entries in the source; they are usually repeats but may differ in a detail not shown here. Equal values may be shown once. The campaign covered roughly 5,500 compounds. About 2,000 (36%) were called active. Roughly 18% stayed inconclusive and do not appear here. No stated cut-off is given here; in the data, active means normalized growth mostly below about 0.91 (no sharp cut-off); inconclusive means no clear call, values can overlap the other calls; inactive means mostly above about 0.92. This is one part of the list.

Assay: chemical genetic growth profiling, strain panel (AID 1159580);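 further: tested at 20 µM; growth read once vehicle control cultures reached saturation at 30 °C; 1 = growth at the plate median or of vehicle wells; lower values mean less growth of the strain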
Conditions: growth OD

Measured: normalized growth

N[C@@H]1CONC1=O
inactive: S. cerevisiae deletion strains, locus YAL021C, strain ccr4, active compounds read low 0.982 | S. cerevisiae deletion strains, locus YAL026C, strain drs2, active compounds read low 0.977 | S. cerevisiae deletion strains, locus YAL030W, strain snc1, active compounds read low 0.973 | S. cerevisiae deletion strains, locus YBL061C, strain skt5, active compounds read low 0.963 | S. cerevisiae deletion strains, locus YBR009C, strain hhf1, active compounds read low 1.02 | S. cerevisiae deletion strains, locus YBR021W, strain FUR4, active compounds read low 1.01 | S. cerevisiae deletion strains, locus YBR023C, strain chs3, active compounds read low 0.975 | S. cerevisiae deletion strains, locus YBR171W, strain sec66, active compounds read low 0.974 | S. cerevisiae deletion strains, locus YBR229C, strain ROT2, active compounds read low 1.01 | S. cerevisiae deletion strains, locus YBR231C, strain swc5, active compounds read low 1.01 | S. cerevisiae deletion strains, locus YBR279W, strain paf1, active compounds read low 0.964 | S. cerevisiae deletion strains, locus YCL011C, strain gbp2, active compounds read low 0.969 | S. cerevisiae deletion strains, locus YCL016C, strain dcc1, active compounds read low 0.953 | S. cerevisiae deletion strains, locus YCL029C, strain bik1, active compounds read low 1.01 | S. cerevisiae deletion strains, locus YCL069W, strain vba3, active compounds read low 0.98 | S. cerevisiae deletion strains, locus YCR088W, strain abp1, active compounds read low 0.981 | S. cerevisiae deletion strains, locus YDL005C, strain med2, active compounds read low 0.958 | S. cerevisiae deletion strains, locus YDL035C, strain GPR1, active compounds read low 1.03 | S. cerevisiae deletion strains, locus YDL040C, strain nat1, active compounds read low 0.971 | S. cerevisiae deletion strains, locus YDL074C, strain BRE1, active compounds read low 1.02 | S. cerevisiae deletion strains, locus YDL101C, strain DUN1, active compounds read low 1.02 | S. cerevisiae deletion strains, locus YDL185W, strain tfp1, active compounds read low 1.02 | S. cerevisiae deletion strains, locus YDL192W, strain arf1, active compounds read low 1.01 | S. cerevisiae deletion strains, locus YDR001C, strain nth1, active compounds read low 0.986 | S. cerevisiae deletion strains, locus YDR069C, strain doa4, active compounds read low 1.01 | S. cerevisiae deletion strains, locus YDR101C, strain arx1, active compounds read low 1 | S. cerevisiae deletion strains, locus YDR137W, strain rgp1, active compounds read low 1.01 | S. cerevisiae deletion strains, locus YDR159W, strain sac3, active compounds read low 0.995 | S. cerevisiae deletion strains, locus YDR162C, strain NBP2, active compounds read low 1.03 | S. cerevisiae deletion strains, locus YDR195W, strain ref2 0.983 | S. cerevisiae deletion strains, locus YDR297W, strain sur2, active compounds read low 0.993 | S. cerevisiae deletion strains, locus YDR318W, strain mcm21, active compounds read low 1.02 | S. cerevisiae deletion strains, locus YDR334W, strain swr1, active compounds read low 0.97 | S. cerevisiae deletion strains, locus YDR335W, strain msn5, active compounds read low 0.991 | S. cerevisiae deletion strains, locus YDR388W, active compounds read low 1.01 | S. cerevisiae deletion strains, locus YDR392W, strain spt3, active compounds read low 0.934 | S. cerevisiae deletion strains, locus YDR502C, strain sam2, active compounds read low 1.02 | S. cerevisiae deletion strains, locus YEL003W, strain gim4, active compounds read low 0.992 | S. cerevisiae deletion strains, locus YEL037C, strain rad23, active compounds read low 0.982 | S. cerevisiae deletion strains, locus YEL061C, strain CIN8 (second series), active compounds read low 1 | S. cerevisiae deletion strains, locus YEL061C, strain CIN8, active compounds read low 1.01 | S. cerevisiae deletion strains, locus YER015W, strain faa2, active compounds read low 0.99 | S. cerevisiae deletion strains, locus YER016W, strain bim1, active compounds read low 0.946 | S. cerevisiae deletion strains, locus YER110C, active compounds read low 1.02 | S. cerevisiae deletion strains, locus YER111C, strain swi4, active compounds read low 0.992 | S. cerevisiae deletion strains, locus YER155C, strain BEM2 (second series), active compounds read low 1.03 | S. cerevisiae deletion strains, locus YER155C, strain BEM2, active compounds read low 0.999 | S. cerevisiae deletion strains, locus YER167W, strain BCK2, active compounds read low 1.01 | S. cerevisiae deletion strains, locus YFR010W, strain ubp6, active compounds read low 0.997 | S. cerevisiae deletion strains, locus YGL078C, strain dbp3, active compounds read low 1.01 | S. cerevisiae deletion strains, locus YGL086W, strain mad1, active compounds read low 1.01 | S. cerevisiae deletion strains, locus YGL167C, strain pmr1, active compounds read low 0.987 | S. cerevisiae deletion strains, locus YGL173C, strain kem1, active compounds read low 0.984 | S. cerevisiae deletion strains, locus YGL227W, strain vid30, active compounds read low 0.961 | S. cerevisiae deletion strains, locus YGL240W, strain doc1, active compounds read low 1.01 | S. cerevisiae deletion strains, locus YGL248W, strain PDE1, active compounds read low 1.01 | S. cerevisiae deletion strains, locus YGL253W, strain hxk2, active compounds read low 0.969 | S. cerevisiae deletion strains, locus YGR135W, strain pre9, active compounds read low 1.02 | S. cerevisiae deletion strains, locus YGR252W, strain gcn5, active compounds read low 1.02 | S. cerevisiae deletion strains, locus YHR013C, strain ard1, active compounds read low 0.964 | S. cerevisiae deletion strains, locus YHR027C, strain rpn1, active compounds read low 1 | S. cerevisiae deletion strains, locus YHR030C, strain SLT2, active compounds read low 1.01 and 1.03 | S. cerevisiae deletion strains, locus YHR079C, strain IRE1 (second series), active compounds read low 1.01 | S. cerevisiae deletion strains, locus YHR079C, strain IRE1, active compounds read low 1.03 | S. cerevisiae deletion strains, locus YHR094C, strain hxt1, active compounds read low 1.01 | S. cerevisiae deletion strains, locus YHR129C, strain ARP1, active compounds read low 1.01 | S. cerevisiae deletion strains, locus YHR142W, strain chs7, active compounds read low 0.981 | S. cerevisiae deletion strains, locus YHR200W, strain rpn10, active compounds read low 1.01 | S. cerevisiae deletion strains, locus YIL066C, strain RNR3, active compounds read low 1.03 | S. cerevisiae deletion strains, locus YIL073C, strain SPO22, active compounds read low 1.02 | S. cerevisiae deletion strains, locus YIL125W, strain kgd1, active compounds read low 1.02 | S. cerevisiae deletion strains, locus YIR030C, strain dcg1, active compounds read low 1.04 | S. cerevisiae deletion strains, locus YJL092W, strain hpr5, active compounds read low 0.992 | S. cerevisiae deletion strains, locus YJL095W, strain BCK1 (second series), active compounds read low 0.975 | S. cerevisiae deletion strains, locus YJL095W, strain BCK1, active compounds read low 1.02 and 1.03 | S. cerevisiae deletion strains, locus YJL115W, strain asf1, active compounds read low 0.968 | S. cerevisiae deletion strains, locus YJL129C, strain trk1, active compounds read low 0.977 | S. cerevisiae deletion strains, locus YJL134W, strain LCB3, active compounds read low 1.01 | S. cerevisiae deletion strains, locus YJL154C, strain vps35, active compounds read low 0.985 | S. cerevisiae deletion strains, locus YJL164C, strain tpk1, active compounds read low 1 | S. cerevisiae deletion strains, locus YJL166W, strain qcr8, active compounds read low 0.998 | S. cerevisiae deletion strains, locus YJL168C, strain set2, active compounds read low 1.01 | S. cerevisiae deletion strains, locus YJL187C, strain SWE1 (second series), active compounds read low 1.05 | S. cerevisiae deletion strains, locus YJR043C, strain POL32, active compounds read low 1 | S. cerevisiae deletion strains, locus YJR066W, strain TOR1, active compounds read low 0.979 | S. cerevisiae deletion strains, locus YJR075W, strain HOC1, active compounds read low 1.02 | S. cerevisiae deletion strains, locus YKL009W, strain mrt4, active compounds read low 1.03 | S. cerevisiae deletion strains, locus YKL068W, active compounds read low 1.01 | S. cerevisiae deletion strains, locus YKL085W, strain MDH1 (second series), active compounds read low 1.05 | S. cerevisiae deletion strains, locus YKL085W, strain MDH1, active compounds read low 1.05 | S. cerevisiae deletion strains, locus YKL160W, strain elf1, active compounds read low 0.935 | S. cerevisiae deletion strains, locus YKR001C, strain vps1, active compounds read low 1.02 | S. cerevisiae deletion strains, locus YKR026C, strain gcn3, active compounds read low 0.986 | S. cerevisiae deletion strains, locus YKR091W, strain srl3, active compounds read low 0.983 | S. cerevisiae deletion strains, locus YLL001W, strain dnm1, active compounds read low 1.01 | S. cerevisiae deletion strains, locus YLL026W, active compounds read low 0.983 | S. cerevisiae deletion strains, locus YLL041C, strain sdh2, active compounds read low 0.975 | S. cerevisiae deletion strains, locus YLR027C, strain aat2, active compounds read low 0.997 | S. cerevisiae deletion strains, locus YLR039C, strain RIC1, active compounds read low 0.975 | S. cerevisiae deletion strains, locus YLR058C, strain SHM2, active compounds read low 1.02 | S. cerevisiae deletion strains, locus YLR102C, strain apc9, active compounds read low 1.01 | S. cerevisiae deletion strains, locus YLR113W, strain HOG1, active compounds read low 1.03 | S. cerevisiae deletion strains, locus YLR221C, strain rsa3, active compounds read low 1.03 | S. cerevisiae deletion strains, locus YLR258W, strain gsy2, active compounds read low 0.97 | S. cerevisiae deletion strains, locus YLR262C, strain YPT6 (second series), active compounds read low 1 | S. cerevisiae deletion strains, locus YLR262C, strain YPT6, active compounds read low 1.01 | S. cerevisiae deletion strains, locus YLR268W, strain sec22, active compounds read low 1.02 | S. cerevisiae deletion strains, locus YLR320W, strain mms22, active compounds read low 0.997 | S. cerevisiae deletion strains, locus YLR330W, strain CHS5, active compounds read low 1.01 | S. cerevisiae deletion strains, locus YLR342W, strain FKS1 (second series), active compounds read low 1.02 | S. cerevisiae deletion strains, locus YLR342W, strain FKS1, active compounds read low 0.99 | S. cerevisiae deletion strains, locus YLR357W, strain rsc2, active compounds read low 0.948 | S. cerevisiae deletion strains, locus YLR370C, strain arc18, active compounds read low 0.968 | S. cerevisiae deletion strains, locus YLR371W, strain rom2, active compounds read low 0.998 | S. cerevisiae deletion strains, locus YLR384C, strain iki3, active compounds read low 0.991 | S. cerevisiae deletion strains, locus YLR418C, strain cdc73, active compounds read low 1.06 | S. cerevisiae deletion strains, locus YML016C, strain PPZ1, active compounds read low 1.01 | S. cerevisiae deletion strains, locus YML032C, strain rad52, active compounds read low 1.01 | S. cerevisiae deletion strains, locus YML120C, strain ndi1, active compounds read low 0.994 | S. cerevisiae deletion strains, locus YML124C, strain tub3, active compounds read low 1.02 | S. cerevisiae deletion strains, locus YMR058W, strain fet3, active compounds read low 1.03 | S. cerevisiae deletion strains, locus YMR078C, strain ctf18, active compounds read low 1.02 | S. cerevisiae deletion strains, locus YMR125W, strain sto1, active compounds read low 0.968 | S. cerevisiae deletion strains, locus YMR129W, active compounds read low 0.969 | S. cerevisiae deletion strains, locus YMR205C, strain PFK2, active compounds read low 0.994 | S. cerevisiae deletion strains, locus YMR223W, strain ubp8, active compounds read low 1.03 | S. cerevisiae deletion strains, locus YMR231W, strain pep5, active compounds read low 0.98 | S. cerevisiae deletion strains, locus YMR307W, strain GAS1, active compounds read low 0.923 | S. cerevisiae deletion strains, locus YNL067W, strain RPL9B, active compounds read low 1.02 | S. cerevisiae deletion strains, locus YNL071W, strain lat1, active compounds read low 0.996 | S. cerevisiae deletion strains, locus YNL183C, strain NPR1, active compounds read low 0.973 | S. cerevisiae deletion strains, locus YNL209W, strain ssb2, active compounds read low 0.989 | S. cerevisiae deletion strains, locus YNL233W, strain BNI4, active compounds read low 1.02 | S. cerevisiae deletion strains, locus YNL248C, strain rpa49, active compounds read low 0.94 | S. cerevisiae deletion strains, locus YNL250W, strain rad50, active compounds read low 1.01 | S. cerevisiae deletion strains, locus YNL271C, strain bni1, active compounds read low 1.02 | S. cerevisiae deletion strains, locus YNL298W, strain CLA4, active compounds read low 1.01 | S. cerevisiae deletion strains, locus YNL307C, strain MCK1, active compounds read low 1.02 | S. cerevisiae deletion strains, locus YNL322C, strain KRE1 (second series), active compounds read low 0.947 | S. cerevisiae deletion strains, locus YNR049C, strain mso1, active compounds read low 0.982 | S. cerevisiae deletion strains, locus YNR052C, strain pop2, active compounds read low 1.02 | S. cerevisiae deletion strains, locus YOL012C, strain htz1 0.629 | S. cerevisiae deletion strains, locus YOL147C, strain pex11, active compounds read low 1.01 | S. cerevisiae deletion strains, locus YOR001W, strain rrp6, active compounds read low 1.02 | S. cerevisiae deletion strains, locus YOR061W, strain CKA2, active compounds read low 1.02 | S. cerevisiae deletion strains, locus YOR069W, strain VPS5, active compounds read low 1.02 | S. cerevisiae deletion strains, locus YOR070C, strain gyp1, active compounds read low 0.984 | S. cerevisiae deletion strains, locus YOR080W, strain dia2, active compounds read low 0.967 | S. cerevisiae deletion strains, locus YOR083W, strain WHI5, active compounds read low 0.908 | S. cerevisiae deletion strains, locus YOR106W, strain vam3, active compounds read low 0.937 | S. cerevisiae deletion strains, locus YOR136W, strain idh2, active compounds read low 1.02 | S. cerevisiae deletion strains, locus YOR144C, strain elg1, active compounds read low 1.02 | S. cerevisiae deletion strains, locus YOR184W, strain ser1, active compounds read low 1.02 | S. cerevisiae deletion strains, locus YOR231W, strain MKK1, active compounds read low 1.04 | S. cerevisiae deletion strains, locus YOR265W, strain rbl2, active compounds read low 0.986 | S. cerevisiae deletion strains, locus YOR270C, strain vph1, active compounds read low 1.05 | S. cerevisiae deletion strains, locus YOR290C, strain snf2, active compounds read low 0.951 | S. cerevisiae deletion strains, locus YOR316C, strain cot1, active compounds read low 1.02 | S. cerevisiae deletion strains, locus YPL051W, strain arl3, active compounds read low 0.957 | S. cerevisiae deletion strains, locus YPL078C, strain atp4, active compounds read low 0.963 | S. cerevisiae deletion strains, locus YPL106C, strain sse1, active compounds read low 0.953 | S. cerevisiae deletion strains, locus YPL240C, strain hsp82, active compounds read low 1 | S. cerevisiae deletion strains, locus YPL256C, strain CLN2, active compounds read low 1.12 | S. cerevisiae deletion strains, locus YPR119W, strain clb2, active compounds read low 1.02 | S. cerevisiae deletion strains, locus YPR141C, strain kar3, active compounds read low 1.02 | S. cerevisiae deletion strains, locus YPR163C, strain tif3, active compounds read low 1.02 | S. cerevisiae deletion strains, locus YPR167C, strain met16, active compounds read low 1.02 | S. cerevisiae deletion strains, strain wtn01, active compounds read low 1.02 | S. cerevisiae strains, strain wild type, active compounds read low 1.01
